From PubChem
Rows were chosen to be rich in hits. Some 1.3% of all compounds tested hit in one or more screens of this group.
TRPV1 potentiator: human TRPV1 potentiation; TRPV1-expressing cells, Fluo-8 calcium influx, capsaicin EC20 potentiation; potentiation, % at 8.33 µM; 320,000 tested, 0.02% active; AID 540277; in the data active means potentiation above about 80%; inconclusive means between about 30% and that limit; further: 0% is about no effect
Target sequence (Q8NER1 whole entry, looked up): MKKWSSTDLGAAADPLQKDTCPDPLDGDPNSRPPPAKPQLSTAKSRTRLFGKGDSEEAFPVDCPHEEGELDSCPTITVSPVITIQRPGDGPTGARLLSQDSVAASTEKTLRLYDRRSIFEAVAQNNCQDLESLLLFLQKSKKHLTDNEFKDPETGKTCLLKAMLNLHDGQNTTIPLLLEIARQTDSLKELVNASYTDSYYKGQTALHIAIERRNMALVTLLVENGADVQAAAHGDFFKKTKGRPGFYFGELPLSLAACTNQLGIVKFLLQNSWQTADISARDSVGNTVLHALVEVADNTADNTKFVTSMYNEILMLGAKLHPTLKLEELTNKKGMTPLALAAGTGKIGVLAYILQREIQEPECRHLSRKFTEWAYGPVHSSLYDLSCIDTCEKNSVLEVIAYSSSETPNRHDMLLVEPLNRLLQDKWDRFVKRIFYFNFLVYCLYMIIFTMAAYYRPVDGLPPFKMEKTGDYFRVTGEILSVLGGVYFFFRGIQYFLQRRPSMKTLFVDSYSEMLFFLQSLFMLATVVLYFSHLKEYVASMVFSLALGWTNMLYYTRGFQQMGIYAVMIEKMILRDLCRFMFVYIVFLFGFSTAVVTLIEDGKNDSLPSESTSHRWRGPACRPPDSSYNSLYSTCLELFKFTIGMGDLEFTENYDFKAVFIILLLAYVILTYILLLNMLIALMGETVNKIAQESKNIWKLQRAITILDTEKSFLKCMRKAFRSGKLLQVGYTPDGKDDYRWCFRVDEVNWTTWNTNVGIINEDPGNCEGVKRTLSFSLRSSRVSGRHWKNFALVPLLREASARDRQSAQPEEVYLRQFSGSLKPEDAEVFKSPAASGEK
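Fluo-8 calcium influx in TRPV1-expressing cells, kinetic read (ex 480/em 520 nm). Compound added and read 3 min for agonist activity, followed by capsaicin at EC20 final and 2 min further read for enhancement.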
KCNH2 WT inh: blocks the wildtype human KCNH2 potassium channel; AID 720551; activity change, % at 1.84 µM; U2OS, BacMam KCNH2, thallium flux FluxOr; active compounds read low; 340,000 tested, 0.37% active;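 active means maximum activity change below -70%; inconclusive means maximum activity change between -70% and -50%; inactive means maximum activity change above -50%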; further: on the % scale 0 is the no-effect control and ±100 the full control effect
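U2OS cells transduced with wild-type KCNH2 virus are loaded with FluxOr dye for 45 min, and thallium flux is measured in kinetic reads before and after stimulation buffer. Rate constants are normalized to DMSO controls.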
TRPV1 agonist: human TRPV1 agonism; activation, % at 8.33 µM; TRPV1-expressing cells, Fluo-8 calcium influx, agonist mode; 320,000 tested, 0.19% active; Q8NER1; in the data active means activation above about 80%; inconclusive means between about 30% and that limit; further: 0% is about no effect
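TRPV1-expressing cells were cultured overnight at 35.5C and loaded with Fluo-8 calcium dye for 40 to 90 min at room temperature. After a 10 s baseline, compound was added and calcium influx was read kinetically for 3 min (ex 480/em 520 nm).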
KCNH2 3.1 inh: blocks the human KCNH2 3.1 channel isoform; U2OS KCNH2 3.1, thallium flux FluxOr; active compounds read low; activity change, % (tested at about 1.8 µM); 340,000 tested, 0.95% active; AID 720553;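 active means maximum activity change below -70%; inconclusive means maximum activity change from -70% to -50%; inactive means maximum activity change above -50%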;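 further: thallium influx rate constant from kinetic fluorescence after stimulation buffer; on the % scale 0 is the no-effect control and ±100 the full control effect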
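Normalized rate constant (relative to positive and negative DMSO controls) derived from a 2 min kinetic fluorescence read after stimulation; U2OS cells expressing the 3.1 isoform via virus at 1.77 x 10^8 /mL.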
An asterisk follows results filed as active; ? = inconclusive; · = no result shown.

SMILES	TRPV1 potentiator	KCNH2 WT inh	TRPV1 agonist	KCNH2 3.1 inh
Cc1ccc(NC(=S)NCCN(C2CCCCC2)C2CCCC2)cc1	8.1	1.0	20.6	-72.9*
CC1(C)CC(NC(=O)C2CCN(S(=O)(=O)c3ccc(F)cc3)CC2)CC(C)(C)N1	-14.4	-3.3	-1.8	2.8
CCOC(=O)[C@H]1[C@H]2COc3ccc(Cl)cc3[C@@H]2N2C(=O)c3cc(Cl)ccc3NC(=O)[C@@]12C	11.2	-0.8	?	?
CNCc1c(OCc2ccc(F)cc2)ccc2ccccc12	3.0	9.7	1.6	7.8
S=C(NCc1ccc(Cl)cc1)NC1CCN(Cc2ccccc2)CC1	-12.1	0.7	13.7	-75.7*
O=C(CN1CCCCCC1)NC(c1ccccc1)c1ccccc1	11.1	16.7	0.9	-81.7*
CC(C)N(Cc1ccccc1)C(=O)COC(=O)c1cc(S(=O)(=O)N(C)C)ccc1N1CCCC1	·	-2.4	·	10.0
Nc1cc2[nH]c(=O)c3ccccc3c2cc1Br	·	-13.1	·	7.1
Cc1ccc(C(=O)Oc2oc(-c3ccccc3)nc2C=Nc2ccc(N(C)C)cc2)cc1	-10.0	-6.4	-4.8	12.0
O=C(c1ccc(-c2cccc([N+](=O)[O-])c2)o1)N1CCN(c2ccc([N+](=O)[O-])cc2)CC1	-36.2	-110.5*	-3.6	-115.6*
O=C(CN1CCCCCC1)N/N=C/c1ccc(Cl)c(Cl)c1	-7.5	-0.7	-1.0	-75.5*
O=C(O)CN1C(=O)/C(=C/C=C/c2ccccc2)SC1=S	13.4	·	-3.1	10.7
O=C(NC(=S)N(CCc1ccccc1)CCc1ccccc1)c1ccco1	-7.2	-123.1*	?	14.4
CS(=O)(=O)c1ccc(Cl)c(NC(=O)COC(=O)CNC(=O)c2ccc3ccccc3c2)c1	-0.9	17.9	4.2	-0.3
O=C(CN1CCN(c2ccc(O)cc2)CC1)NC(c1ccccc1)c1ccccc1	19.3	25.8	-4.2	-22.2
CCC(CC)NC(=O)c1cc(S(=O)(=O)N2CCCCC2)ccc1N1CCOCC1	-24.2	-7.6	15.8	3.0
Cc1nc2ccccn2c1C(=O)NNC(=O)Nc1cccc(C(F)(F)F)c1	7.9	14.0	-8.4	9.8
Cc1ccc(CC(=O)N2CCN(c3ccc([N+](=O)[O-])cc3)CC2)cc1	-12.3	5.2	?	-17.7
COc1cc(/C=C2\CCCc3c2nc2ccccc2c3C(=O)O)cc(Br)c1O	28.8	-3.6	-5.6	-7.6
O=C(OCc1nc(-c2ccccc2Cl)no1)c1ccco1	-2.5	-8.3	2.7	12.6
CSCCC(NS(=O)(=O)c1ccc(C)cc1)C(=O)NCC(C)(C)N1CCOCC1 (stereo unspecified)	3.2	-8.9	2.0	4.2
OCCCn1c(CCNc2nc(-c3ccc(F)cc3)cs2)nc2cc(C(F)(F)F)ccc21	·	16.9	·	-123.4*
Cc1ccc(-c2cc(C(=O)N3CCN(c4ncccn4)CC3)c3ccccc3n2)cc1	0.9	-7.3	-3.1	-71.0*
CCC(C)c1ccc(NC(=S)NCc2ccccc2OC)cc1 (stereo unspecified)	-11.9	-2.0	83.2*	15.4
O=C(c1ccccc1F)N1CCN(c2ccc([N+](=O)[O-])c3cccnc23)CC1	-1.0	-242.5*	8.7	-2.8
SMILES	TRPV1 potentiator	KCNH2 WT inh	TRPV1 agonist	KCNH2 3.1 inh
Cc1cc(C)n2ncc(C(=O)NCc3ccccc3)c2n1	-26.2	-4.6	6.0	-87.1*
CCOC(=O)[C@H]1[C@H]2COc3ccc(C)cc3[C@@H]2N2C(=O)c3cc(OC)c(OC)cc3NC(=O)[C@@]12C	0.4	·	1.8	·
CCC/C(C#CCCN1C(=O)c2ccccc2C1=O)=C1/c2ccccc2C(=O)N1c1ccccc1	·	-7.8	·	6.9
COc1ccc2oc(C(=O)N(Cc3ccco3)Cc3cccs3)c(C)c2c1	6.9	5.5	3.1	-22.0
O=C(NC(Cc1ccccc1)C(=O)O)/C(=C\c1ccc(Cl)cc1)NC(=O)c1ccccc1 (stereo unspecified)	-3.5	-92.0*	-0.3	-13.8
O=C(CN1CCCC1)NCc1ccccc1	-15.1	-22.8	-18.4	17.6
OCCCn1c(C2CCCN2c2nc(-c3ccc(F)cc3)cs2)nc2cc(C(F)(F)F)ccc21 (stereo unspecified)	·	-20.8	·	-46.9
CN1CCN(c2nc(NCCOC34CC5CC(CC(C5)C3)C4)nc(OCC(F)(F)F)n2)CC1	-4.2	24.2	-1.1	-71.2*
COc1cc(CCC(=O)OCC(=O)c2ccc[nH]2)cc(OC)c1OC	0.0	-93.7*	3.2	-1.8
O=c1oc2ccccc2cc1-c1nc2c(s1)CCCC2	-0.7	0.8	10.5	-86.6*
COc1cc(C(=O)NC2CCN(Cc3ccccc3)CC2)cc(Cl)c1OC	-9.1	17.4	19.8	-89.9*
N#Cc1cccc(NC(=O)CSc2ccc3c4c(cccc24)C(=O)c2ccccc2-3)c1	-7.7	-100.4*	5.4	-78.4*
O=C(CN1CCCCCC1)NN(Cc1ccccc1)c1ccccc1	-11.0	-44.5	16.8	-95.5*
CCCCN(CC(=O)NC1CCCC1)C(=O)C(=O)Nc1ccc2c(c1)OCCO2	7.8	-4.9	-0.1	3.8
CC[C@H](C)[C@H]1CNC(=S)N1CC1CCN(CCC23CC4CC(CC(C4)C2)C3)CC1	·	-5.7	·	0.9
COC(=O)c1c(NC(=O)C2COc3ccccc3O2)sc2c1CCN(Cc1ccccc1)C2 (stereo unspecified)	7.7	2.5	3.1	-92.1*
CSc1ccccc1C(=O)C1CCCN(Cc2c(C)n(C)n(-c3ccccc3)c2=O)C1 (stereo unspecified)	4.6	-149.5*	0.3	-188.0*
Cc1ccccc1-c1ccc(Nc2ccc(N3CCOCC3)cc2)nn1	?	-32.6	-2.2	-73.4*
O=C(/C=C/c1ccc(F)cc1)NNC(=O)CCN1CCN(Cc2ccccc2)CC1	23.7	21.4	-4.6	-104.7*
COc1ccc(F)cc1C(=O)C1CCCN(Cc2cccn2-c2ccccn2)C1 (stereo unspecified)	0.5	-70.9*	-0.6	-85.9*
O=S(=O)(Nc1cccc(F)c1)c1ccc(S(=O)(=O)N2CCOCC2)cc1	·	-6.6	·	-74.5*
CCN(c1ccccc1)S(=O)(=O)c1ccc(OC)c(NC(=O)CCc2nc3ccccc3c(=O)[nH]2)c1	8.5	3.2	-1.1	-18.5
COC(=O)C(C)n1cnc2c(nnn2-c2cccc(OC)c2)c1=O (stereo unspecified)	17.7	-14.6	-1.4	11.8
CCCCCC1C(C(=O)OCC)C(=O)NC1(C(=O)OCC)C(=O)OCC (stereo unspecified)	·	2.9	·	-13.2
O=C(CN1CCCCC1)Nc1nc(-c2ccc(F)c(F)c2)cs1	-2.8	1.0	-1.1	?
